According to PubChem BioAssay AID504466 (National Center for Advancing Translational Sciences (NCATS), 2011):
The whole screen tested about 330,000 compounds, of which about 4,200 (1.3%) were called active. About 6% were inconclusive and are not listed. The full list was thinned out, with actives kept by preference. A number with no mark means an inactive call. The call rests on the fitted dose curve; in most records, active means well fitted activation curve with a large enough effect; inconclusive means small, poorly fitted or top-dose-only effect; inactive means no such curve, though single readings can be large or run the other way.

assay: qHTS screen for small molecules that induce genotoxicity in human embryonic kidney (HEK293T) cells expressing luciferase-tagged ELG1; conditions: HEK293T ELG1-luciferase reporter, luminescence, 16 h; series mostly up to 46 µM; activity change, positive = activation: at the top concentration; further: nearly all actives have a fitted effect of over 60% in size; on activity change, positive = activation: % of control where 0% means no effect
In short: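 DMSO vehicle served as control against compound-treated ELG1-luciferase HEK293T cells; exposure lasted 16 hr at 37 °C and 5% CO2, followed by ONE-Glo luminescence detection after 30 min.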
Potency means the concentration at half of the fitted maximal effect.

Structure (SMILES) | activity change, positive = activation | Potency
CCN(CC)C(=O)[C@H]1C[C@H](CC(=O)NCC23CC4CC(CC(C4)C2)C3)C(=O)N2CCc3c([nH]c4cc(CCC(=O)N(C)C)ccc34)[C@]12C | -0.656% | –
Nc1cccc(CCc2nc3ccccc3[nH]2)c1 | 11% | –
O=C(Nc1ccc2c(c1)OCCO2)c1cnccn1 | – | 5.8 µM (active)
CCOc1cccc(C(=O)Nc2nnc(-c3cccs3)s2)c1 | – | 1.16 µM (active)
CC1(C)Cc2ccccc2/C(=C/C(=O)c2ccccc2)N1 | -2.7% | –
O=c1c2ccccc2ncn1/N=C/c1ccccc1 | – | 3.66 µM (active)
O=c1c2c(nc3nc[nH]n13)CCC2 | 4.12% | –
CCN(C[C@H]1N[C@@](CC)(C(=O)OC)[C@H]2C(=O)N(C)C(=O)[C@@H]12)C(=O)Nc1ccc(F)cc1 | 3.56% | –
COc1ccc(NC(=O)c2sc(N)nc2-c2ccccc2)cc1 | 1.11% | –
CCCCC[C@@H]1C=C(C(=O)O)[C@H](c2ccc(C#N)cc2)N1S(=O)(=O)c1ccc(C)cc1 | 0.217% | –
O=C(COC(=O)/C=C/c1cccc(Cl)c1)NCc1cccs1 | 0.0415% | –
Cn1ccnc1SCC(=O)Nc1ccc2c(c1)OCCO2 | – | 9.2 µM (active)
O=C(c1cnn2ccccc12)N1CCc2ccccc21 | – | 4.11 µM (active)
CC(=O)Nc1ccccc1NC(=O)c1cc(C)cc(C)c1 | 0.5% | –
CC(=O)c1ccc(NC(=O)CSc2nc3ccccc3c(=O)n2CCCN2CCOCC2)cc1 | 15.5% | –
O=C(NC(=S)Nc1ccc(Br)cc1F)C1CCCCC1 | 10.3% | –
Cc1ccc(OCCCC(=O)Nc2ccc3c(c2)OCCO3)cc1 | 3.35% | –
Cc1cc(S(=O)(=O)N2CCOCC2)ccc1OCC(=O)N1CCOCC1 | -0.859% | –
Clc1ccc(-n2nnnc2-c2cnc(-c3ccccn3)nc2-c2cccs2)cc1 | -5.46% | –
O=C(NCc1ccc2c(c1)OCO2)c1cc([N+](=O)[O-])ccc1N1CCOCC1 | -2.21% | –
O=C(COc1ccc([N+](=O)[O-])cc1Cl)Nc1ccc2[nH]c(=O)[nH]c2c1 | 2.56% | –
Cc1cc2nc(SCCN3CCOCC3)[nH]c2cc1C | – | 18.4 µM (active)
CC1(c2ccccc2)NC(=O)N(CC(=O)N2CC(=O)Nc3ccccc32)C1=O (stereo not given) | 0.668% | –
C[C@@H](CN1CCC[C@H]1CN1C(N)=NC[C@@H]1Cc1ccccc1)N1C[C@@H](Cc2ccccc2)N(CCCC2CCCC2)C1=N | 0.226% | –
C/C(=N\NC(=O)Cc1ccc(Cl)cc1)c1ccccn1 | – | 9.2 µM (active)
CN1CCN(c2ccc(NC(=O)c3cc(Cl)c4c(c3)OCCO4)cc2)CC1 | 9.93% | –
O=C(C[n+]1cc(Br)cc2ccccc21)c1ccc(F)cc1 | 2.61% | –
CN(CC(=O)Nc1ccc(C(N)=O)cc1)S(=O)(=O)c1ccc2c(c1)OCCO2 | -1.78% | –
CCCCN1Cc2c(nc3cc(-c4ccccc4)[nH]n3c2=O)C1=O | 3.81% | –
C[C@@H]1CN([C@@H](C)CO)C(=O)c2cc(NC(=O)C3CC3)ccc2O[C@H]1CN(C)C | 3.36% | –
